# High-throughput results deposited in PubChem by Broad Institute.
# Rows were chosen to be rich in hits. Some 1.2% of all compounds tested hit in one or more screens of this group.
# NSD2 HMT inh: inhibitors of human histone methyltransferase NSD2; NSD2 peptide methylation, AlphaScreen, 120 min; 310,000 tested, 0.54% active; O96028; inhibition, % at 12.5 µM; in the data active = inhibition above about 50%
# CASP6 VEID inh: blocks human caspase-6 cleavage activity. purified caspase-6, Z-VEID-R110 cleavage fluorescence. inhibition, % at 12.5 µM. 350,000 tested, 0.53% active. AID 686996;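 active = mean inhibition across replicates at least about 35%, with every replicate also reaching that limit, limit read from the data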;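 also: 0% = median of neutral control wells and 100% = no fluorescence left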
# RAD54 inh: inhibitors of human RAD54 branch migration | RAD54 Holliday junction branch migration, FAM/BHQ fluorescence | inhibition, % at 10.4 µM | AID 602329 | 360,000 tested, 0.14% active;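 active = mean normalized replicate activity at least 40 and at least half of replicates scoring 40 or more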;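 also: 0% = median of neutral control wells and 100% = median of positive control wells; inhibitors cause a drop in the FAM fluorescence signal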
# Target sequence (Q92698 whole entry, looked up): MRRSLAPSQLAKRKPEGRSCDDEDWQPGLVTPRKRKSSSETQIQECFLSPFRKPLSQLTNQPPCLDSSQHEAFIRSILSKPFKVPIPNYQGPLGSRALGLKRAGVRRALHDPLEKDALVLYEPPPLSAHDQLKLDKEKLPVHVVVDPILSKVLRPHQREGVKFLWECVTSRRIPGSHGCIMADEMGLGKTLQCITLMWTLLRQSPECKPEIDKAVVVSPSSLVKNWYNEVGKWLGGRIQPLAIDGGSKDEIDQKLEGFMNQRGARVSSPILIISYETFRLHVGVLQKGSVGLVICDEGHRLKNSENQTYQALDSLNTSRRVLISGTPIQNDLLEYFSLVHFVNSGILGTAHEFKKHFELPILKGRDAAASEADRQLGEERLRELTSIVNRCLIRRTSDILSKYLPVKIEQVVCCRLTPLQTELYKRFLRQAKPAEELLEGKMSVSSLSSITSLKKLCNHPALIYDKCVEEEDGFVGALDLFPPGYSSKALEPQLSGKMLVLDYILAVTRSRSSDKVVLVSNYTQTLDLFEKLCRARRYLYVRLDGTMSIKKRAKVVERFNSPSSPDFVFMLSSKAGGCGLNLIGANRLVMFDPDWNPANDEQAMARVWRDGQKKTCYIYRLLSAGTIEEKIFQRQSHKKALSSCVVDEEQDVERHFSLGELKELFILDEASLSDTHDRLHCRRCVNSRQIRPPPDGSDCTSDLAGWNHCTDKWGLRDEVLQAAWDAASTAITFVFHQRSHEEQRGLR
# N-glyco inh: N-linked glycosylation inhibition; D54 ERlucT glycosylation luciferase reporter, 24 h; percent of 100 nM tunicamycin response; reporter increase, % at 12.5 µM; 360,000 tested, 0.23% active; AID 588692;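 active = mean luciferase reporter signal, scaled so untreated is 0 and the glycosylation-blocking control 100, at or above a set limit in every replicate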;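 also: luciferase carries N-glycosylation sites so blocking glycosylation raises the light; 0% = median of neutral control wells and 100% = median of 100 nM tunicamycin wells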
# RAD52 anneal inh: inhibitors of human RAD52 DNA annealing. P43351. recombinant RAD52 DNA annealing, FRET fluorescence. inhibition, % at 18.7 µM. 360,000 tested, 0.46% active. AID 651710;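 active = every replicate showing at least 50% inhibition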
# * = called active by the depositor; nt = no result given.
SMILES,NSD2 HMT inh,CASP6 VEID inh,RAD54 inh,N-glyco inh,RAD52 anneal inh
CN(C)CCCNc1nc2cc(-c3ccn[nH]3)sc2c(=O)n1C,1.3,-16.7,29.2,0.4,42.6
CCn1c2ccccc2c2cc(NC(=O)COC(=O)c3ccccc3O)ccc21,0.2,-0.1,nt,8.0,-4.9
CCOC(=O)C1=C(COC(=O)/C=C/c2ccco2)NC(=O)NC1C (stereo not given),9.7,61.1*,-14.2,1.5,-13.3
Cc1ccc(S(=O)(=O)N2C[C@@H](O)COC[C@@H]3O[C@@H](CC(=O)NCC4CCCCC4)CC[C@H]32)cc1,nt,1.1,6.8,nt,60.0*
CC(Nc1ccnc2cc(Cl)ccc12)c1ccc(S(N)(=O)=O)cc1 (stereo not given),-5.1,-3.5,9.2,-1.1,-2.1
CCN(CC)C(=O)COc1ccc(/C(C)=N/NC(=O)c2ccccc2O)cc1,1.6,38.5*,nt,0.5,5.9
COc1cc(/C=C2\CCc3c2nc2ccccc2c3C(=O)O)cc(OC)c1OC,nt,49.1*,-4.2,-4.3,-13.4
COc1ccc(-c2cc3ccccc3oc2=O)cc1NC(=O)c1ccc([N+](=O)[O-])o1,2.2,nt,nt,49.5*,nt
CO[C@H]1CN(C)C(=O)c2cc(NC(=O)c3ccc(Oc4ccccc4)cc3)ccc2OC[C@H](C)NC[C@H]1C,nt,3.3,14.3,nt,52.7*
O=C(C[C@H]1CC[C@H]2[C@@H](COC[C@H](O)CN2C(=O)c2ccccc2F)O1)N1CCCCC1,nt,-5.9,-3.8,nt,-23.6
CC1CCN(CC(=O)Nc2ccc(S(=O)(=O)N3CCCC(C)C3)cc2)CC1 (stereo not given),14.6,-1.1,-0.4,-7.2,-4.5
O=C1C(Cl)=C(NCCCN2CCOCC2)C(=O)c2ccccc21,9.1,19.4,9.0,6.7,-14.3
C[C@@H]1CN([C@@H](C)CO)C(=O)c2cc(NC(=O)Nc3ccccc3)ccc2O[C@@H](C)CCCCO[C@H]1CN(C)S(=O)(=O)c1ccc(F)cc1,nt,-2.8,nt,nt,-21.0
CCN(CC)c1ccc(/C=C2\C(=O)N(c3nnc(C)c(=O)[nH]3)N=C2C)cc1,4.8,36.1*,7.3,43.1*,-61.4
Cn1c(=O)[nH]c(=O)c2c1nc(N1CCN(Cc3ccccc3)CC1)n2CCCc1ccccc1,4.1,0.0,-5.7,37.1*,-6.9
COc1ccc(C#Cc2ccc3c(c2)[C@@H]2[C@@H](CCN2C(=O)c2ccncc2)[C@@H](CO)N3C)cc1,nt,3.1,15.6,nt,62.3*
O=C(/C=C/c1cn(-c2ccccc2)nc1-c1cccnc1)c1ccco1,28.4,4.2,nt,31.8*,-13.6
Cc1noc(C)c1S(=O)(=O)N(C)C[C@H]1OCCCC[C@@H](C)Oc2ccc(NC(=O)C3CCCCC3)cc2C(=O)N([C@H](C)CO)C[C@H]1C,nt,1.3,-1.5,nt,-5.6
O=C(/C=C/c1ccco1)NC(=S)Nc1cccc(C(=O)O)c1,39.7,36.3*,-14.3,-0.3,-131.0
COc1ccc(-c2nn(-c3ccccc3)cc2/C=C2/SC(=S)N(CCC(=O)O)C2=O)c(C)c1,7.8,29.4,8.9,2.0,-11.3
Cc1ccc(CNC(=O)Cc2csc(Nc3nc(=S)[nH]c4ccccc34)n2)cc1,0.0,41.0*,nt,nt,-9.6
C[C@@H]1CCCCO[C@H](CN(C)Cc2ccc(C(F)(F)F)cc2)[C@@H](C)CN([C@@H](C)CO)C(=O)c2cc(NS(=O)(=O)c3ccccc3)ccc2O1,nt,0.5,-5.9,nt,24.3
COc1ccc(S(=O)(=O)Nc2ccc3c(c2)CC(=O)N([C@H](C)CO)C[C@@H](C)[C@H](CN(C)S(=O)(=O)c2ccc(C)cc2)O3)cc1,nt,nt,1.8,nt,13.0
COC(=O)c1cn(CCCNC(=O)Nc2ccccc2)nn1,nt,1.8,nt,nt,6.2
COc1ccc2c3c(n(C)c2c1)[C@@H](CO)NCC31CN(CC2CC2)C1,nt,4.7,nt,nt,56.1*
SMILES,NSD2 HMT inh,CASP6 VEID inh,RAD54 inh,N-glyco inh,RAD52 anneal inh
CC1=CC(C)[C@H](/C=N/n2c(=O)[nH]c3c([nH]c4ccc(Br)cc43)c2=O)C(C)C1 (stereo not given in full),1.0,-2.7,-6.7,37.5*,-27.3
O=C1/C(=C/C=C/c2ccco2)SC(=S)N1NS(=O)(=O)c1ccccc1,118.9*,78.9*,9.1,0.1,-148.3
COc1cc(CN2C[C@@H]3N[C@H](C2)C3c2ccc(-c3cccc(OC)c3)cc2)cc(OC)c1 (stereo not given in full),nt,-5.3,nt,nt,59.4*
O=C(C[C@@H]1CC[C@H]2[C@@H](COC[C@H](O)CN2S(=O)(=O)c2ccc(F)cc2)O1)NCC1CCCCC1,nt,-0.9,5.8,nt,89.1*
O=C(Nc1ccccc1)Nc1ncc([N+](=O)[O-])s1,13.8,7.4,nt,-16.3,-6.6
Cc1ccc(C(=O)N/N=C/c2cn(Cc3ccccc3)c3ccccc23)cn1,24.1,-2.2,nt,-10.1,-95.2
O=C(C[n+]1ccc(Cc2ccccc2)cc1)Nc1ccc([N+](=O)[O-])cc1Cl,14.9,nt,nt,1.8,-1.0
O=C(NCc1ccncc1)c1ccc(Oc2ccccc2)cc1,-2.3,3.1,nt,-3.9,-26.4
N=c1c2c(ncn1CCCO)Oc1c(ccc3ccccc13)C2c1ccccc1 (stereo not given),0.4,4.5,nt,9.2,16.0
CC1CCN(C(=O)COC(=O)/C=C/c2ccco2)CC1,14.5,48.8*,-11.7,-3.9,-26.1
COc1ccccc1NC(=O)c1ccccc1C(=O)Nc1ccccc1OC,nt,-1.0,4.7,-1.8,-6.8
Cc1noc(C)c1S(=O)(=O)Nc1ccc2c(c1)C(=O)N([C@H](C)CO)C[C@@H](C)[C@@H](CN(C)C(=O)c1ccncc1)OCCCC[C@@H](C)O2,nt,1.2,5.2,nt,8.7
COc1ccc(S(=O)(=O)Nc2ccc3c(c2)CC(=O)N([C@@H](C)CO)C[C@@H](C)[C@@H](CN(C)C(=O)Nc2ccc(F)cc2)O3)cc1,nt,nt,8.6,nt,nt
COC(=O)N1C(=O)[C@@](c2ccsc2)(C(C)C)N1C(=O)OC,-3.6,nt,nt,nt,nt
CCOC(=O)Cc1csc(/N=C/c2c(O)n(-c3ccc(C)c(C)c3)c(=O)c3ccccc23)n1,0.7,nt,nt,71.5*,nt
CCOc1cc(/C=C2\C(=N)N3N=C(S(C)(=O)=O)SC3=NC2=O)ccc1OCCOc1cccc(OC)c1,1.6,44.9*,nt,1.0,-54.7
O=C(Nc1ccccc1)NN(C(=O)CCl)c1ccccc1,5.8,49.6*,-0.4,13.7,-9.4
COc1cccc(NC(=O)Nc2ccc3c(c2)C(=O)N(C)C[C@H](OC)[C@H](C)CN[C@@H](C)CO3)c1,nt,-1.8,3.7,nt,41.3
CC(C)(C)NC(=O)C1CCN(S(=O)(=O)c2cccc3nsnc23)CC1,-2.5,55.0*,7.6,-2.2,-6.4
CN(C)CCCn1cnc2c(c1=N)C(c1ccccc1)c1ccc3ccccc3c1O2 (stereo not given),4.6,-71.3,32.8,15.5,76.2*
CCS(=O)(=O)C1=NN2C(=N)/C(=C\c3ccc(OCCOc4cccc(OC)c4)c(OC)c3)C(=O)N=C2S1,19.9,45.5*,2.8,1.8,-14.2
Cc1cccc(C)c1NC(=O)CN(C)C(=O)c1cccc(-n2cccc2)c1,-0.7,14.8,nt,0.3,-19.0
O=C(COC(=O)c1ccc([N+](=O)[O-])o1)Nc1ncc(Cl)cc1Cl,19.5,60.7*,nt,3.2,-46.4
CC(=O)COc1ncnc2c(Cl)cc(Cl)cc12,-0.3,-1.8,nt,4.0,-10.3
CC(=O)Nc1ccc(S(=O)(=O)Nc2nc3ccccc3nc2Nc2cccc(O)c2)cc1,nt,3.0,nt,0.1,-4.6
